# Compound activity deposited in PubChem BioAssay by National Center for Advancing Translational Sciences (NCATS).
# Sfp PPTase inh: qHTS Assay for Inhibitors of Bacillus subtilis Sfp phosphopantetheinyl transferase (PPTase). 4'-phosphopantetheinyl transferase ffp (Bacillus subtilis), Q9F4F7. Biochemical Sfp PPTase activity, qHTS. Potency, µM, inactives show largest response in the series, negative = inhibition, usual class: inhibitors. 3.5% of 310,000 active;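 also: the enzyme is Sfp with the accession as filed and its product quenches rhodamine fluorescence; 0% = enzyme reaction without inhibitor and -100% = no enzyme wells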
#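 Fluorescence-quenching assay with 15 nM Sfp, 5 uM rhodamine-CoA and 12.5 uM BHQ-2-labelled ybbR peptide in pH 7.6 Hepes/MgCl2 buffer. Enzyme was pre-incubated with compound for 15 min at room temperature. Rate was taken from the 30-min fluorescence change (525/598 nm).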
# G9a inh: qHTS Assay for Inhibitors of Histone Lysine Methyltransferase G9a; Histone-lysine N-methyltransferase EHMT2 (Homo sapiens), Q96KQ7; G9a H3K9 monomethylation, AlphaScreen, 2 h; Potency, µM (series often up to 102 µM), for inactives: at the top dose activity, negative = inhibition, usual class: inhibitors; 8.8% of 350,000 active; also: % is scaled to controls: 0 for no effect and ±100 for the full control effect; nearly all actives have a fitted effect of over 75% in size
#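 Enzyme 20 nM + cpd, 15 min RT; add b-H3K9 pep 500 nM / SAM 20 uM; 2 h RT; anti-H3K9me1 Ab 0.5 ug/mL + SA donor / anti-rabbit acceptor beads 20 ug/mL each, 10 min; AlphaScreen read.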
# HP1b chromo inh: HTS for Inhibitors of HP1-beta Chromodomain Interactions with Methylated Histone Tails; Chromobox protein homolog 1 (Homo sapiens), P83916; AlphaScreen HP1-beta / biotin-H3K9me3 peptide binding; Potency, µM (series often up to 114 µM), inactives show at the top dose activity change, negative = inhibition, hits mostly inhibitors; 0.56% of 390,000 active; AID 540317, 2011; also: nearly all actives have a fitted effect of over 70% in size
#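 Compound inhibition of the preformed complex between 50 nM HP1-beta and 50 nM biotinylated H3K9me3 peptide was read by AlphaScreen. Buffer was PBS pH 7.4 with 0.01% Tween-20. Incubations ran 30 min at room temperature, with 10 ug/mL donor/acceptor beads.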
# BAZ2B inh: qHTS Assay for Inhibitors of BAZ2B; Bromodomain adjacent to zinc finger domain protein 2B (Homo sapiens), Q9UIF8; AlphaScreen BAZ2B-H3K14Ac peptide displacement; Potency, µM (top dose mostly 114 µM), inactives show top-dose activity change, negative = inhibition, usual class: inhibitors; 4.4% of 360,000 active; AID 504333, 2011; also: % is scaled to controls: 0 for no effect and ±100 for the full control effect; nearly all actives have a fitted effect of over 60% in size
#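 Compounds, titrated to a top concentration of 110 uM, were incubated 30 min at room temperature with preformed BAZ2B/acetyl-K14 H3 peptide complex (50 nM each). Proximity signal was measured by AlphaScreen after 20 min with beads.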
# JMJD2A Tudor inh: qHTS Assay for Inhibitors of JMJD2A-Tudor Domain; Lysine-specific demethylase 4A (Homo sapiens), O75164; AlphaScreen JMJD2A-Tudor / H3K4me3 peptide binding; Potency, µM (series often up to 114 µM), for inactives: at the highest dose activity change, negative = inhibition, usual class: inhibitors; 4.4% of 390,000 active; AID 504339, 2011; also: % is scaled to controls: 0 for no effect and ±100 for the full control effect; nearly all actives have a fitted effect of over 50% in size
# * hit, by the source's call; ? = inconclusive; / = not tested or not shown; [ ] = remark or other dose. In the library only some 12% were active in any assay of this set; here they are far more common. Calls follow the shape of the dose curve; as a rule, active = well fitted curve in the direction sought with a large enough effect; inconclusive = small, poorly fitted or top-dose-only effect, or another doubt; inactive = no such curve, though single readings can be large; an effect the other way counts as inactive or inconclusive. Potency is read from the fitted curve at half-maximal effect.
SMILES,Sfp PPTase inh,G9a inh,HP1b chromo inh,BAZ2B inh,JMJD2A Tudor inh
CCC/C(C#Cc1ccc(N(C)C)cc1)=C1/c2ccccc2C(=O)N1c1ccccc1,/,/,68.0%,/,7.9%
Cc1cccc2sc(NC(=O)c3ccc(OCC4CCCO4)cc3)nc12 (stereo not given),-23.3%,-7.7%[59 µM],14.1%,-2.8%,-3.6%
CNC(=O)c1ccc(NC(=O)CC2SC(N3CCCC3)=NC2=O)cc1 (stereo not given),/,2µM*,40.4%,-13.1%,2.9%
CC(C)C[C@H](NC(=O)N1CC(=O)Nc2ccccc21)C(=O)N1CCC[C@H]1C(=O)O,6.1%,11.4%,17.4%,-2.6%,-17.7%
COc1ccccc1CNC(=O)c1ccc(S(=O)(=O)N2CCCC2)cc1,3.8%,-37.2%,9.9%,1.4%,-11.7%
COc1ccc(-n2c(Cc3cccn3C)nnc2SCC(=O)Nc2ccc(F)cc2F)cc1,-5.1%,39.8µM*,-1.3%,?,?
Cc1ccc(-n2sc3ccccc3c2=O)cc1S(=O)(=O)N1CCCCC1,1.58µM*,0.891µM*,?,5.62µM*,7.94µM*
Cc1nnc(NC(=O)CSc2cn(CCNC(=O)c3ccccc3)c3ccccc23)s1,-19.1%,28.2µM*,47.7%,-2.6%,-15.5%
NC(Cc1c[nH]c2ccc(OCc3ccccc3)cc12)C(=O)O (stereo not given),-11.0%,44.7µM*,5.2%,?,?
Cc1ccc(CNC(=O)C2CC(c3ccc(C(F)(F)F)cc3)=NO2)o1 (stereo not given),11.6%,?,31.7%,-3.2%,-5.6%
COC(=O)c1cc(CSc2nnc(NC3CCCCC3)s2)oc1C,31.6µM*,?,19.4%,?,89.1µM*
Cc1cc(N2CCOCC2)ccc1/C=C\[N+](=O)[O-],?,6.31µM*,-9.3%,?,-13.8%
COc1cc(/C=C/c2sc3ccccc3[n+]2CCCS(=O)(=O)[O-])ccc1O,6.31µM*,11.2µM*,31.6µM*,44.7µM*,-32.6%
CC(C)[C@H](NC(=O)c1ccc(F)cc1)C(=O)NC1=NCCS1,15.6%,7.4%,18.6%,0.3%,17.8µM*
N#Cc1ccccc1NC(=S)NC(=O)c1cccs1,31.6µM*,11.2µM*,-6.5%[57 µM],-13.0%,-25.3%
NNC(=S)Nc1ccc(S(=O)(=O)N2CCCCC2)cc1,-7.0%,-126.5%[59 µM],-16.8%,?,-24.3%
O=C(N/N=C\c1ccncc1)c1ccccc1O,0.5%,-2.3%,17.6%,-8.5%,-9.8%
COc1ccc(OCCCNCCc2ccccc2)cc1,6.8%,3.8%[12.7 µM],27.2%,-24.7%,-9.7%
COCCn1c(C)cc(C(=O)CSc2nncn2-c2ccccc2)c1C,8.8%,50.1µM*,14.2%,-33.0%,-20.0%
Cc1c(C)n(Cc2ccc(F)cc2)c2ccc(C(=O)NCCN3CCOCC3)cc12,-11.3%,50.1µM*,-14.4%,50.1µM*,?
CCN1CCCC1CN(Cc1cc2c(C)cc(C)cc2[nH]c1=O)C(=O)NC1CCCCC1 (stereo not given),4.5%,-4.0%,44.6%,2.0%,-1.2%
Cc1cc(C(=O)N/N=C/c2c(C)nn(-c3ccccc3)c2C)c(C)o1,0.3%,/,24.7%,-18.8%,-14.5%
Cc1ccc(S(=O)(=O)NCC2CCCO2)cc1 (stereo not given),14.3%,18.5%,47.1%,9.8%,-19.0%
O=C1C=C(O)c2c(O)cccc2C1=O,?,82.1%[59 µM],/,-7.8%,/
N#Cc1ncc(Cc2ccccc2)nc1C#N,0.4%,50.1µM*,12.7%,?,-32.6%
CCc1ccc2[nH]c(C(=O)Nc3ccc4c(c3)OCO4)cc2c1,-2.3%,22.4µM*,-16.6%,-32.8%,?
O=[N+]([O-])c1ccc(S(=O)(=O)NCC2CCCO2)cc1 (stereo not given),4.7%,-0.7%[59 µM],39.0%,-1.6%,-7.9%
CCCOC(=O)c1c(NC(=O)CCC(=O)O)sc2c1CCCCC2,?,50.1µM*,3.4%,-26.8%,-4.2%
Clc1ccc(CNc2nc(CN3CCOCC3)nc3scc(-c4ccccc4)c23)cc1,56.2µM*,?,-20.9%,50.1µM*,?
C=CCn1c(SCC)nc2sc3c(c2c1=O)CCc1ccccc1-3,-8.6%,36.2%,65.4%,20.3%[57.1 µM],33.3%
